Results filed as inconclusive are left out. Active and inactive are the calls of the source. Calls follow the shape of the dose curve; as a rule, active = well fitted curve in the direction sought with a large enough effect; inconclusive = small, poorly fitted or top-dose-only effect, or another doubt; inactive = no such curve, though single readings can be large; an effect the other way counts as inactive or inconclusive.
How the values were obtained:
[1] = MultiTox-Fluor Cytotoxicity Assay - LYMP1-001 - Dead Cells (AID 946); conditions: LYMP1-001 lymphoblastoid cells, dead-cell protease fluorescence; series mostly up to 92.2 µM;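 also: cells exposed to compound for 16 h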
Method in brief: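 LYMP1-001 lymphoblastoid cells (2500/well) treated 16 h at 37 C. Dead-cell protease cleavage of bis-AAF-R110 read at Ex/Em 485/520. Normalized to DMSO and 15 uM tetraoctylammonium bromide; AC50 from Hill fits.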

[2] = MultiTox-Fluor Cytotoxicity Assay - LYMP1-001 - Live Cells (AID 947); conditions: LYMP1-001 lymphoblastoid cells, live-cell protease fluorescence viability; series mostly up to 92.2 µM
[3] = Cell Viability - LYMP2-011 (AID 969); conditions: LYMP2-011 lymphoblastoid cells viability; series mostly up to 92.2 µM; also: nearly all actives have a fitted effect of over 60% in size
Method in brief: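 In this qHTS cytotoxicity format, compounds are tested across concentrations on human lymphoblastoid cells in complete medium for 24 hours at 37 C. Viability is taken as cellular ATP measured by luciferase luminescence.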

[4] = Cell Viability - LYMP2-013 (AID 970); conditions: LYMP2-013 lymphoblastoid cells viability; series mostly up to 92.2 µM; also: nearly all actives have a fitted effect of over 55% in size
Method in brief: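 Cytotoxicity is scored as a concentration-dependent drop in intracellular ATP in human lymphoblastoid cells after 24 hr compound exposure at 37 C. ATP is quantified by luciferase luminescence, and AC50 values come from Hill-equation modeling.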

[5] = Cell Viability - LYMP2-015 (AID 971); conditions: LYMP2-015 lymphoblastoid cell viability; series mostly up to 92.2 µM; also: nearly all actives have a fitted effect of over 55% in size
Method in brief: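 Cells are seeded at 2500 per well and incubated 5 hr at 37 C. Compounds are added across a concentration series for 24 hr at 37 C. CellTiter-Glo is added, and luminescence is read after 30 min at room temperature.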

[6] = Cell Viability - LYMP2-017 (AID 972); conditions: LYMP2-017 lymphoblastoid cell viability; series mostly up to 92.2 µM; also: nearly all actives have a fitted effect of over 55% in size
Method in brief: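 Cytotoxicity is scored as a concentration-dependent drop in cellular ATP in a human lymphoblastoid line after 24 hr treatment at 37 C. Values are AC50s from Hill-equation modelling.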

[7] = Cell Viability - LYMP2-019 (AID 973); conditions: LYMP2-019 lymphoblastoid cell line viability; series mostly up to 92.2 µM; also: nearly all actives have a fitted effect of over 55% in size
Method in brief: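 Cytotoxicity is scored as a concentration-dependent drop in cellular ATP after cells (2500/well) receive compound for 24 hr at 37 C. Tetraoctylammonium bromide serves as positive control.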

[8] = Cell Viability - LYMP2-021 (AID 974); conditions: LYMP2-021 lymphoblastoid cells viability; series mostly up to 92.2 µM
Method in brief: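 Loss of cellular ATP, measured with a luciferase-based CellTiter-Glo readout, serves as the toxicity signal in human lymphoblastoid cells treated for 24 hours at 37 C. Potency is reported as AC50 from a standard Hill model.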

[9] = Cell Viability - LYMP2-023 (AID 975); conditions: LYMP2-023 lymphoblastoid cell viability; series mostly up to 92.2 µM; also: nearly all actives have a fitted effect of over 55% in size
Method in brief: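 Steps: seed 2500 human lymphoblastoid cells per well, incubate 5 hr at 37 C, add compound for 24 hr at 37 C, add CellTiter-Glo, hold 30 min at room temperature, read luminescence. AC50 derived by Hill modelling.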

[10] = Cell Viability - LYMP2-006 (AID 978); conditions: LYMP2-006 lymphoblastoid cell viability, qHTS; series mostly up to 92.2 µM; also: nearly all actives have a fitted effect of over 60% in size
Method in brief: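 Human lymphoblastoid cells (LYMP2-006), 2500/well in complete medium, were treated with compound for 24 hr at 37 C. Cellular ATP was read by CellTiter-Glo luminescence after 30 min, and AC50 values came from Hill-equation fits of concentration-response data.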

[11] = Cell Viability - LYMP2-007 (AID 979); conditions: LYMP2-007 lymphoblastoid cell viability; series mostly up to 92.2 µM;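 also: cells exposed to compound for 24 h before reading; nearly all actives have a fitted effect of over 60% in size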
Method in brief: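 Cells are seeded at 2500 per well and rested 5 hr. Compounds are then added over a concentration series for 24 hr at 37 C. CellTiter-Glo is added for 30 min at room temperature before luminescence reading.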

[12] = Cell Viability - LYMP2-008 (AID 980); conditions: LYMP2-008 lymphoblastoid cell viability, qHTS; series mostly up to 92.2 µM; also: nearly all actives have a fitted effect of over 60% in size
Method in brief: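 Cells seeded at 2500/well and rested 5 hr at 37 C; compounds added over a concentration range and incubated 24 hr at 37 C; CellTiter-Glo added, 30 min at room temperature; luminescence read and AC50 fitted with Hill model.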

[13] = Cell Viability - LYMP2-012 (AID 982); conditions: LYMP2-012 lymphoblastoid cell viability qHTS; series mostly up to 92.2 µM
[14] = Cell Viability - LYMP2-014 (AID 983); conditions: LYMP2-014 lymphoblastoid cells, viability qHTS; series mostly up to 92.2 µM; also: nearly all actives have a fitted effect of over 50% in size
Method in brief: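 Cells are plated at 2500/well and left 5 hr at 37 C. Compounds are added across a concentration range and incubated 24 hr at 37 C in complete medium. CellTiter-Glo is added, and luminescence is read after 30 min at room temperature.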

[15] = Cell Viability - LYMP2-016 (AID 984); conditions: LYMP2-016 lymphoblastoid cell viability, qHTS; series mostly up to 92.2 µM; also: nearly all actives have a fitted effect of over 55% in size
Method in brief: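 Human lymphoblastoid LYMP2-016 cells, 2500 per well, treated with compounds for 24 h at 37 C. Viability read as intracellular ATP by CellTiter-Glo luminescence after 30 min at room temperature; AC50 from Hill fits of concentration-response.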

[16] = Cell Viability - LYMP2-018 (AID 985); conditions: LYMP2-018 lymphoblastoid cells, viability (qHTS); series mostly up to 92.2 µM; also: nearly all actives have a fitted effect of over 50% in size
Method in brief: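 Seed 2500 lymphoblastoid cells per well, incubate 5 hr at 37 C, add compound and incubate 24 hr at 37 C, add CellTiter-Glo, wait 30 min at room temperature, then read luminescence.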

[17] = Cell Viability - LYMP2-020 (AID 986); conditions: series mostly up to 92.2 µM; also: nearly all actives have a fitted effect of over 55% in size
Method in brief: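 Seed 2500 cells per well and incubate 5 hr at 37 C. Add compounds at a concentration series and incubate 24 hr at 37 C. Add CellTiter-Glo, wait 30 min at RT, read luminescence, and fit a Hill curve for AC50.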

[18] = Cell Viability - LYMP2-024 (AID 988); conditions: LYMP2-024 lymphoblastoid cell viability; series mostly up to 92.2 µM; also: nearly all actives have a fitted effect of over 60% in size
Method in brief: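 qHTS cytotoxicity, human lymphoblastoid line, complete medium; 24 h cpd treatment, 37 C; CellTiter-Glo ATP luminescence readout; tetraoctylammonium bromide positive control; AC50 via Hill fit.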

[19] = Cell Viability - LYMP2-026 (AID 989); conditions: LYMP2-026 lymphoblastoid cell viability, qHTS; series mostly up to 92.2 µM; also: nearly all actives have a fitted effect of over 50% in size
Method in brief: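 Cells are seeded at 2500 per well and held 5 hr at 37 C. Compounds are added in concentration series for 24 hr, then CellTiter-Glo reagent is applied and luminescence read.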

[20] = target: Nuclear receptor ROR-gamma (Homo sapiens) (UniProt P51449); test: qHTS assay for small molecule antagonists of the retinoid-related orphan receptor gamma (ROR-gamma) signaling pathway (AID 651802); conditions: ROR-gamma antagonist cell reporter assay; series mostly up to 92.2 µM; also: nearly all actives have a fitted effect of over 60% in size
Nuclear receptor ROR-gamma (Homo sapiens), sequence (P51449 whole entry, looked up): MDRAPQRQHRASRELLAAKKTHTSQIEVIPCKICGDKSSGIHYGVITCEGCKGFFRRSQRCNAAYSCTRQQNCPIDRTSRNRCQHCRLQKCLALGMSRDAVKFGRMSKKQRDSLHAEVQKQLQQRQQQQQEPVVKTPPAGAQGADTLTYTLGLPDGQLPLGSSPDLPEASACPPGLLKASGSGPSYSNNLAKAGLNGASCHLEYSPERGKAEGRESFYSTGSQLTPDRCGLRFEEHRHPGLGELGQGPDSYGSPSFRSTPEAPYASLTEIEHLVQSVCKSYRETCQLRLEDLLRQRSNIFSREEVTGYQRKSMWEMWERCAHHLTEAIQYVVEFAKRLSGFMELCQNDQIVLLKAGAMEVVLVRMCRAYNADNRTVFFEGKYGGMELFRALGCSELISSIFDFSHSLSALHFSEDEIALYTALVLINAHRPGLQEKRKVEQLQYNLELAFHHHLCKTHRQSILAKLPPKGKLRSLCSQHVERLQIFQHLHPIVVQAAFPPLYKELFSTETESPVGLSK
Method in brief: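 Steps: cells dispensed; compound or DMSO transferred by pin tool; doxycycline added to induce the ROR response element-driven luciferase; plates held 16hr at 37C; ONE-Glo added and luminescence measured.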

Measured: Potency
Potency is read from the fitted curve at half-maximal effect.

C=CC(=O)OCC(CO)(COC(=O)C=C)COC(=O)C=C
active: [1] 7.94 µM | [2] 6.31 µM | [3] 5.01 µM | [4] 5.01 µM | [5] 5.01 µM | [6] 5.01 µM | [7] 3.98 µM | [8] 3.98 µM | [9] 6.31 µM | [10] 5.01 µM | [11] 5.01 µM | [12] 5.01 µM | [13] 3.98 µM | [14] 5.01 µM | [15] 5.01 µM | [16] 3.98 µM | [17] 3.98 µM | [18] 3.16 µM | [19] 6.31 µM | [20] 4.22 µM

O=Nc1ccc(Nc2ccccc2)cc1
active: [1] 5.01 µM | [2] 7.94 µM | [3] 7.94 µM | [4] 10 µM | [5] 3.98 µM | [6] 6.31 µM | [7] 3.98 µM | [8] 5.01 µM | [9] 6.31 µM | [10] 7.94 µM | [11] 5.01 µM | [12] 7.94 µM | [13] 7.94 µM | [14] 6.31 µM | [15] 6.31 µM | [16] 3.98 µM | [17] 5.01 µM | [18] 2.51 µM | [19] 6.31 µM | [20] 7.5 µM

c1cc(OCC2CO2)cc(OCC2CO2)c1 (configuration not stated)
active: [3] 39.8 µM | [4] 50.1 µM | [5] 39.8 µM | [6] 39.8 µM | [7] 39.8 µM | [8] 39.8 µM | [9] 50.1 µM | [10] 39.8 µM | [11] 39.8 µM | [12] 39.8 µM | [13] 31.6 µM | [14] 39.8 µM | [15] 25.1 µM | [16] 31.6 µM | [17] 39.8 µM | [18] 39.8 µM | [19] 39.8 µM
